The record followed here is PubChem BioAssay (Tox21).

The nature of test [1]: qHTS assay to identify small molecule agonists of the vitamin D receptor (VDR) signaling pathway - cell viability counter screen (AID 743224). Further: series mostly up to about 63 µM; nearly all actives have a fitted effect of over 50% in size. In short, it runs like this: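 In parallel with the bla FRET readout, cytotoxicity toward VDR-bla cells after 16 h compound exposure was assessed by CellTiter-Glo, with luminescence recorded after a 30 min room-temperature incubation.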

Test [2] can be described thus: qHTS assay to identify small molecule antagonists of the vitamin D receptor (VDR) signaling pathway - cell viability counter screen (AID 743225). Further: nearly all actives have a fitted effect of over 50% in size. Further: potency means the concentration at half of the fitted maximal effect. In short, it runs like this: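 Viability counter screen run in the same wells as the beta-lactamase reporter assay: HEK 293T VDR-UAS-bla cells, 16 h compound exposure at 37C with 3 nM (final) 1-alpha,25-dihydroxyvitamin D3. CellTiter-Glo luminescence, 30 min, room temperature.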

Test [3] is described as follows: qHTS assay to identify small molecule agonists of the NFkB signaling pathway - cell viability counter screen (AID 1159515; calls by dose curve; further: nearly all actives have a fitted effect of over 55% in size; further: potency means the concentration at half of the fitted maximal effect). In short, it runs like this: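 Plate 2,000 NFkB-bla ME-180 cells/well; incubate overnight. Add compounds, 5 hr at 37 C. Add FRET substrate, 1.5 hr RT. Add CellTiter-Glo, 30 min RT; read luminescence.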
A short description of test [4]: qHTS assay to identify small molecule agonists of the endoplasmic reticulum stress response signaling pathway - cell viability counter screen (AID 1159517; calls by dose curve; further: nearly all actives have a fitted effect of over 50% in size; further: potency means the concentration at half of the fitted maximal effect). In a few lines: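 Cytotoxicity of test compounds toward ESRE-bla HeLa cells was assessed after 5 hr exposure. The luminescent CellTiter-Glo signal was measured 30 min after reagent addition.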
The nature of test [5]: qHTS assay to identify small molecule antagonists of the retinoid-related orphan receptor gamma (ROR-gamma) signaling pathway - cell viability counter screen (AID 1159520). Further: nearly all actives have a fitted effect of over 50% in size. Further: potency means the concentration at half of the fitted maximal effect. In a few lines:
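Tet-on ROR gamma CHO cells (1,000/well) were plated 4 hr, given compounds in DMSO for 2 hr at 37 C, then induced with 1 uM final doxycycline for 16 hr. Viability was read as ATP by CellTiter-Glo luminescence after 30 min.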

The nature of test [6]: qHTS assay to identify small molecule agonists of the AP-1 signaling pathway - cell viability counter screen (AID 1159525; calls by dose curve; further: nearly all actives have a fitted effect of over 55% in size; further: potency means the concentration at half of the fitted maximal effect). In a few lines:
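Each titration point was normalised to DMSO and tetra n-octyl ammonium bromide controls. The read was Cell Titer Glo luminescence after 30 min at RT, following 5 h compound exposure of ME-180 AP-1-bla cells at 37 °C.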

A short description of test [7]: qHTS assay to identify small molecule agonists of the AP-1 signaling pathway (AID 1159526; calls by dose curve).
The target of test [8] is Retinoic acid receptor RXR-alpha (Homo sapiens) (UniProt P19793). The test is described as follows: qHTS assay to identify small molecule agonists of the RXR signaling pathway (AID 1159527; calls by dose curve; further: nearly all actives have a fitted effect of over 35% in size; further: potency means the concentration at half of the fitted maximal effect). In a few lines: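 Agonist mode; 9-cis retinoic acid positive control. HEK 293T UAS-bla reporter cells, 2% charcoal-stripped FBS, 16 hr compound exposure at 37 C/5% CO2. LiveBLAzer B/G FRET substrate 2 hr RT; ex 405, em 460/530 nm.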
Retinoic acid receptor RXR-alpha (Homo sapiens), sequence (P19793 whole entry, looked up): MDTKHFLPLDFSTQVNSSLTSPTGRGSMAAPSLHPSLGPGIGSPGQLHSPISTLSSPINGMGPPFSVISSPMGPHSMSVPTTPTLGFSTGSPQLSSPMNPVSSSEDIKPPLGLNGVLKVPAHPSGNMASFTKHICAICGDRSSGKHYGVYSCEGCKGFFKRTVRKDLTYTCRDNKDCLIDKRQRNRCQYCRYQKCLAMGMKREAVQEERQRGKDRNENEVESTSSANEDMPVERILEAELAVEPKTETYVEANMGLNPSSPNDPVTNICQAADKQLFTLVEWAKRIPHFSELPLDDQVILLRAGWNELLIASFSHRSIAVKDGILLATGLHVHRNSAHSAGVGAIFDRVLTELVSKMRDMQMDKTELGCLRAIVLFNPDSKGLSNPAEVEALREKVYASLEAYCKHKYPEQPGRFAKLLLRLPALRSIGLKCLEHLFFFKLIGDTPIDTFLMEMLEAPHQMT

Test [9] can be described thus: qHTS assay to identify small molecule agonists of the RXR signaling pathway - cell viability counter screen (AID 1159529). Further: nearly all actives have a fitted effect of over 50% in size. Further: potency means the concentration at half of the fitted maximal effect. In short, it runs like this:
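Luminescence from CellTiter-Glo (30 min, RT) measured viability in the same wells as the beta-lactamase reporter readout. Cells: GeneBLAzer RXR-alpha HEK 293T, 2% charcoal-stripped FBS. Compound exposure 16 hr, 37 C.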

Test [10] is described as follows: qHTS assay to identify small molecule antagonists of the retinoid acid receptor (RAR) signaling pathway - cell viability counter screen (AID 1159551). Further: nearly all actives have a fitted effect of over 35% in size. Further: potency means the concentration at half of the fitted maximal effect. In a few lines:
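Viability of C3RL4 cells is quantified from ATP by luminescence after 6 h treatment at 37 C with compounds and 1 uM retinol.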

Test [11] is described as follows: qHTS assay to identify small molecule antagonists of the retinoic acid receptor (RAR) signaling pathway (AID 1159552; further: nearly all actives have a fitted effect of over 50% in size; further: potency means the concentration at half of the fitted maximal effect). In short, it runs like this:
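Luminescence from a RARE luciferase reporter in C3RL4 cells served as read-out. Cells received compounds together with 1 uM final retinol and incubated 6 hr at 37 C before detection reagent was added for 30 min at room temperature.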

The nature of test [12]: qHTS assay to identify small molecule agonists of the retinoic acid receptor (RAR) signaling pathway (AID 1159553). In short, it runs like this:
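Compounds dissolved in DMSO were pinned onto C3RL4 cells seeded the previous day, and plates were held 6 hr at 37 C. RARE-driven luciferase output was then read by luminescence.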

The nature of test [13]: qHTS assay to identify small molecule antagonists of the estrogen related receptor (ERR) signaling pathway from Tox21 library - cell viability counter screen (AID 1224834). Further: nearly all actives have a fitted effect of over 30% in size. Further: potency means the concentration at half of the fitted maximal effect. In a few lines: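 In this quantitative HTS format, ERR cells receive compounds in DMSO and are incubated for 17.5 h at 37 C. Live-cell protease activity is then detected with CellTiter-Fluor.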
Test [14] addresses Luciferin 4-monooxygenase (Photinus pyralis) (UniProt P08659). The experiment in a line: qHTS assay to identify small molecule inhibitors of firefly luciferase (AID 1224835). Further: nearly all actives have a fitted effect of over 25% in size. Further: potency means the concentration at half of the fitted maximal effect. In a few lines: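 Quantitative HTS format; KM concentrations of both substrates. Purified P. pyralis FLuc activity quantified from luminescence images.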
Test [15] concerns the target Nuclear receptor ROR-gamma (Homo sapiens) (UniProt P51449). The test is described as follows: qHTS assay to identify small molecule antagonists of the retinoid-related orphan receptor gamma (ROR-gamma) signaling pathway (AID 1159521; further: nearly all actives have a fitted effect of over 50% in size; further: potency means the concentration at half of the fitted maximal effect). In a few lines: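 Luminescence readout (ONE-Glo, 30 min RT) after 16 h doxycycline induction; loss of signal scored as antagonism. CHO cells with TET-inducible RORγ and RORE-LUC reporter; compounds added 2 h before 1 uM final doxycycline.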

“And” between values parts separate entries of the source, which are not always exact repeats. Identical values can stand only once. Records with an inconclusive call do not appear. Some structures have more than one record in an assay (separate samples or runs), and their calls can disagree. The source made the active and inactive calls. Unless noted, the call rests on the fitted dose curve; in most records, active means well fitted curve in the direction sought with a large enough effect in the repeat runs; inconclusive means weak or mixed curves; inactive means no such curve, though single readings can be large; an effect the other way counts as inactive or inconclusive.

Luciferin 4-monooxygenase (Photinus pyralis), sequence (P08659 whole entry, looked up): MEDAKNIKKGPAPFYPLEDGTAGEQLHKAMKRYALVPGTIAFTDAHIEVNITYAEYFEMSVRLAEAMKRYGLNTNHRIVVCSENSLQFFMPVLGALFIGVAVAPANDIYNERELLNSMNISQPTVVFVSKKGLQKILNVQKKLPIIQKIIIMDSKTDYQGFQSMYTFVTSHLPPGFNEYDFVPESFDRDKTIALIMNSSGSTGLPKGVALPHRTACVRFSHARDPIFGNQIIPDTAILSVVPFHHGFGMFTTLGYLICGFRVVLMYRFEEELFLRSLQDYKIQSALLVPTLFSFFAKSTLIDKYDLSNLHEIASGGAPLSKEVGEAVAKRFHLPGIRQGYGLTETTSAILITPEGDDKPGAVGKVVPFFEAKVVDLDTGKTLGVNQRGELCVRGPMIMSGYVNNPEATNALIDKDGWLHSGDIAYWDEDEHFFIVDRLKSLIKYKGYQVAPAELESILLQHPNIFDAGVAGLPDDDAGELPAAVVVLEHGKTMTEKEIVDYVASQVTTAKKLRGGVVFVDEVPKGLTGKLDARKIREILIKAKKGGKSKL

Consider `NCCCCCC(=O)O`, for which the Potency entry in [1], in test [2], in test [3], in test [4], in [5] and in test [6] was “inactive” in each case. The Potency entry in test [7], in [8], in test [9], in [10], in [11] and in [12] was “inactive” throughout. The Potency entry in test [13] and in test [14] was “inactive” each time.
As to `C=C(C)C1CC=C(C)C(OC(C)=O)C1` (stereo not given), the Potency result in test [2], in test [3], in test [4], in test [5], in test [15] and in test [6] was “inactive” each time. In addition, the Potency result in [7], in [8], in [9], in test [10], in test [11] and in test [12] was “inactive” throughout. Also, the Potency result in test [13] and in test [14] was “inactive” in each case.
In the case of `Nc1cc(S(=O)(=O)O)cc2cc(S(=O)(=O)O)cc(O)c12`, the Potency entry in [1], in test [2], in [3], in test [4], in [6] and in test [7] was “inactive” in each case. For the same compound, the Potency result in [9] and in test [12] was “inactive” each time. Moreover, the Potency entry in test [15] is “inactive and 30.6 µM (active)”; in [8] it was “inactive and 24.5 µM (active)”; in test [14], 31.7 µM (active).
Take `Cc1cc(OCCOCC[N+](C)(C)Cc2ccccc2)ccc1C(C)(C)CC(C)(C)C`: the Potency was 13.7 µM (active) and 19 µM (active) in test [2]; 38.7 µM (active) and 26.8 µM (active) in test [3]; 19.4 µM (active) in [4]; 68.2 µM (active) and 29.8 µM (active) in [5]; 34.5 µM (active) and 26.8 µM (active) in [6]; 10.9 µM (active) and 4.77 µM (active) in [9]. The Potency in [10] is 60.8 µM (active) and 29.8 µM (active); in [11], 48.3 µM (active) and 29.8 µM (active); in test [13] it was 54.2 µM (active) and 16.8 µM (active). Besides, the Potency result in [14] was “inactive”.
On to `O=C1OC2(c3ccc(O)cc3Oc3cc(O)ccc32)c2ccccc21`, for which the Potency entry in test [1], in [2], in test [3], in test [4], in test [5] and in test [6] was “inactive” throughout. For the same compound, the Potency result in test [9] and in test [10] was “inactive” in each case.
Take `CCCCN(CCO)CCCC`: the Potency entry in [1], in [2], in [3], in test [4], in test [15] and in test [6] was “inactive” throughout. The Potency result in test [7], in test [8], in test [9], in test [10], in test [11] and in test [12] was “inactive” in each case. For the same compound, the Potency result in test [13] and in test [14] was “inactive” each time.
On to `CC(=O)OCCOCCOCCOC(C)=O`, for which the Potency entry in test [1], in test [2], in test [3], in [4], in [15] and in [6] was “inactive” each time. Besides, the Potency entry in test [7], in [9], in test [10], in [11], in test [12] and in [13] was “inactive” throughout. The Potency result in test [14] is “inactive”. In test [8], the Potency result is “inactive and 12.3 µM (active)”.
